Most compounds without a hit are left out; they make up all but 7% or so of the library.
a7 integrin act = qHTS for Activators of Integrin-Mediated Alleviation for Muscular Dystrophy; alpha7betagal myoblasts, beta-gal FDG fluorescence, 48 h; Potency, µM (doses to about 38.3 µM), for inactives: at the highest dose activation, most hits filed as activators; actives 0.064% (n = 350,000);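 also: potency is read from the fitted curve at half-maximal effect; 100% = response of the positive control SU9516; nearly all actives have a fitted effect of over 60% in size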
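Alpha7betagal+/- myoblasts (passage 13) were plated 16-24 hr, then exposed to compounds (1:260 dilution of DMSO stock) for 48 hours at 37C. After MPER lysis, β-galactosidase reporter activity was read as FDG fluorescence (ex 480/em 540) after 30 minutes.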
DRD3 agonist = qHTS of D3 Dopamine Receptor Agonist: qHTS. max activation, %. D3R DiscoveRx beta-arrestin cells, luminescence, 90 min. AID 652048, 2013. actives 0.58% (n = 410,000); in the data active = max activation above about 30%; also: 0% is about no effect
Target sequence (P35462 whole entry, looked up): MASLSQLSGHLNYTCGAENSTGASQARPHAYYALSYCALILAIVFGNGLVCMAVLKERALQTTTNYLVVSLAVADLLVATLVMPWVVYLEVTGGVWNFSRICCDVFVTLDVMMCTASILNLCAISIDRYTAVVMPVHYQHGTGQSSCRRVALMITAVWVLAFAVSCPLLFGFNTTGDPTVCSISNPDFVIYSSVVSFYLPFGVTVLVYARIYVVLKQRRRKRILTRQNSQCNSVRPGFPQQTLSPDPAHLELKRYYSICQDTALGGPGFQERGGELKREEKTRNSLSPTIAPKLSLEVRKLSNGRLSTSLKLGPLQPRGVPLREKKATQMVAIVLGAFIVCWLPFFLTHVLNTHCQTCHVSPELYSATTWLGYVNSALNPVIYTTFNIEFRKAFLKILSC
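Cells at 1500/well, incubated overnight, then treated with pinned compounds (dopamine as control) for 90 min at 37 degrees C. DiscoveRx reagent added for 30 - 60 minutes at room temperature; luminescence read.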
ATXN viability = Viability Counterscreen for Primary qHTS for Inhibitors of ATXN expression | S2 cells (HEK-293 line with an ATXN2-luciferase reporter) viability, CellTiter-Fluor protease fluorescence, 24 h | Potency, µM (doses to about 56.7 µM), most hits filed as cytotoxic | actives 0.49% (n = 400,000) | AID 651635, 2014; also: potency is read from the fitted curve at half-maximal effect; nearly all actives have a fitted effect of over 40% in size
ATXN2 expr inh = Primary qHTS for Inhibitors of ATXN expression; Potency, µM (doses to about 57 µM), for inactives: top-dose activity change, negative = inhibition, most hits filed as inhibitors; AID 1745845, 2022; HEK-293 ATXN2-luciferase reporter, luminescence, 24 h; actives 0.72% (n = 360,000); also: potency is read from the fitted curve at half-maximal effect; % is scaled to controls: 0 for no effect and ±100 for the full control effect; nearly all actives have a fitted effect of over 55% in size
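qHTS (up to 57 uM final) was run with 24 h compound exposure of reporter cells at 37 °C. Each well was multiplexed: SteadyGlo luminescence measured ATXN2-luciferase expression after a fluorogenic Gly-Phe-AFC viability readout (25 uM final).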
IL1B secr inh = qHTS for Inhibitors of Inflammasome Signaling: IL-1-beta AlphaLISA Primary Screen; THP-1 LPS/ATP IL-1B secretion, AlphaLISA, 16 h; stronger effect = lower value; activity change, % at 57.5 µM; actives 4.7% (n = 360,000); in the data active = activity change below about -50%; inconclusive = mostly about -30% to -49%; also: % is scaled to controls: 0 for no effect and ±100 for the full control effect
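THP-1 cells pretreated 1 hr with compounds (up to 57.5 uM final), then stimulated with LPS (250 ng/mL final) plus ATP (1.25 mM final); secreted IL-1B measured by AlphaLISA after 16 hr, decreased signal indicating inhibition.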
DRD3 antagonist = qHTS of D3 Dopamine Receptor Antagonist: qHTS | max response, negative = inhibition, % | D(3) dopamine receptor (Homo sapiens), P35462 | D3R cells, DiscoveRx beta-arrestin luminescence, antagonist mode; stronger effect = lower value | actives 2.5% (n = 360,000); in the data active = max response below about -50%; inconclusive = no clear call, values can overlap the other calls; also: % is scaled to controls: 0 for no effect and ±100 for the full control effect
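Cells expressing the human receptor were seeded at 1500 cells/well, incubated overnight at 37 degrees C in 5% CO2, then exposed to library compounds with dopamine controls for 90 minutes at 37 degrees C before luminescent detection.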
Numbers without * were called inactive; i = inactive; ? = inconclusive; / = no result given; [ ] = remark or other dose. Unless noted, calls follow the shape of the dose curve; as a rule, active = well fitted curve in the direction sought with a large enough effect; inconclusive = small, poorly fitted or top-dose-only effect, or another doubt; inactive = no such curve, though single readings can be large; an effect the other way counts as inactive or inconclusive.

SMILES	a7 integrin act	DRD3 agonist	ATXN viability	ATXN2 expr inh	IL1B secr inh	DRD3 antagonist
CC(=O)Nc1c(C)ccc2nsnc12	20%	8	i	6%	15	-77*
COc1ccc(CNS(=O)(=O)c2ccc3c(c2)NC(=O)C(C)C(=O)N3)cc1 (centres undefined)	/	-11	/	/	/	/
CC1(C(=O)NS(=O)(=O)c2ccc(F)cc2F)CCN1C(=O)Cc1ccc(-c2ccccc2)cc1 (centres undefined)	/	-2	i	12%	1	-21
CSc1ccc(OC2(C)CCN(Cc3ccc(C(C)C)cc3)C2)cc1 (centres undefined)	/	-12	i	-18%	28	-61*
O=c1[nH]c(=O)c2cc([N+](=O)[O-])cc([N+](=O)[O-])c2[nH]1	0%	-5	?	?	-74*	-13
CC(Oc1ccc(Cl)cc1Cl)C(=O)Nc1ccc(O)cc1 (centres undefined)	-25%	3	i	?	-66*	-1
Cc1ccc(-n2cc(CN3CCN(Cc4nccn4C)CC3)c(-c3ccc(F)cc3)n2)cc1	-27%	-1	?	/	?	-11
CCCCCCCCN1C(=O)C(O)=C(C(C)=O)C1c1ccccn1 (centres undefined)	0%	1	i	7%	39	15
COc1ccc2c(c1)c(C(=O)O)c(C)n2CCc1ccc(OC)c(OC)c1	-12%	1	i	0%	20	0
CCOC(=O)[C@H]1[C@H]2COc3ccc(Cl)cc3[C@@H]2N2C(=O)c3cc(F)c(F)cc3NC(=O)[C@@]12C	0%	-8	i	-27%	-72*	-19
Cc1ccc(/C=C2/SC(=S)N(CCC(=O)N3CCN(C)CC3)C2=O)cc1	-31%	-8	/	12%	-26	-19
Cc1cc(/C=N/n2cnnc2)c(C)n1-c1ccc(OCc2ccc(Cl)cc2)cc1	-33%	3	?	-19%	-82*	-20
O=C(Cc1ccc(Cl)cc1)Oc1cccc2cccnc12	-35%	-13	i	-27%	-100*	?
COc1cc(O)c(C(CCN2CCN(c3ccccc3)CC2)c2cc(OC)c(OC)c(OC)c2)c(OC)c1 (centres undefined)	12%	-72	i	-8%	-7	-137*
Cc1cnc(NC(=O)c2cc(S(=O)(=O)N(C)C)ccc2N2CCCC2)s1	-37%	-17	i	-14%	-64*	-17
CCN1C(=O)[C@H]2[C@@H](c3ccc(-c4ccc(OC)cc4)c(OC)c3)N[C@@](C)(C(=O)OC)[C@H]2C1=O	10%	6	?	10%	7	-1
[C-]#[N+][C@H](O[C@@H]1O[C@H](CO)[C@@H](O)[C@H](O)[C@H]1O)c1ccccc1	16%	-18	i	-8%	11	-1
O=C(NCc1ccccc1Cl)c1cnc(N2CCOCC2)c2ccccc12	/	6	/	/	/	/
O=[N+]([O-])c1ccccc1/C=C/c1ccc2ccccc2n1	-39%	4	i	125%	-79*	5
COc1cccc(C=Cc2nccc3ccccc23)c1OC	-32%	7	?	/	-58*	8
NC(N)=N/N=C(\N=Nc1ccccc1)c1ccc(Cl)cc1	-54%	-6	?	-9%	-113*	-5
Cc1ccc(C(=O)Nc2ccc(Nc3ccccc3)cc2)cc1Br	-12%	-4	i	9%	/	-27
O=C(CCc1ccccc1)N1CCc2c([nH]c3ccccc23)C1c1ccc(F)cc1 (centres undefined)	/	-6	/	/	/	/
COc1ccc(OC)c(NC(=O)NCCN2CCN(c3ccccc3)CC2)c1	?	5	i	-20%	-25	-67*
COc1cccc(-c2c(C(=O)N/N=C/c3sccc3C)nnn2-c2nonc2N)c1	5%	-2	?	8%	-54*	-3
SMILES	a7 integrin act	DRD3 agonist	ATXN viability	ATXN2 expr inh	IL1B secr inh	DRD3 antagonist
Cc1ccccc1OCC(=O)Nc1cc(S(=O)(=O)N2CCCCC2)ccc1N1CCN(C)CC1	-47%	-4	i	-10%[11.3 µM]	-82*	-8
CNCc1ccccc1Sc1cccc(O)c1	16%	-10	i	-16%	?	-15
COc1ccc(NC(=O)[C@@H]2CCCN2S(=O)(=O)c2ccccc2F)cc1S(=O)(=O)N1CCCCC1	2%	-9	i	39%	6	-11
CN(CC(=O)Nc1c(Cl)cccc1Cl)C(=O)C1=COCCO1	22%	-6	i	5%	1	-19
Cc1cc(C)c2c(=O)n(CC(=O)NCCCN3CCOCC3)sc2n1	-48%	4	i	15%	-97*	-22
C/C(=N\NC1=NCCN1)c1ccc(N)c([N+](=O)[O-])c1	-18%	-24	i	10%	-16	?
CCCCc1c(-c2ccccc2F)ncn1CCc1ccccc1OC	/	0	/	-23%	-59*	73
O=C(NCCO)c1cccc(-c2cnc3c(Nc4cccc(OC(F)(F)C(F)F)c4)nccn23)c1	/	3	32µM*	?	?	24
CCC12CN3CC(CC)(CN(C1)C3c1c[nH]c3ccccc13)C2=O (centres undefined)	/	-14	/	/	/	/
CN1CC(=O)NC1=NC(=O)Nc1cccc(Cl)c1	/	/	/	-5%	/	/
COc1ccccc1Cc1c(-c2cccc(Br)c2)nc2ccc(Cl)cn12	/	-10	i	30%	21	-50*
O=C(Cc1cccs1)Nc1cccc(-c2nc3cc4ccccc4cc3[nH]2)c1	-57%	14	?	-36%	-97*	11
COc1cccc2c1C(=O)c1c(O)c3c(c(O)c1C2=O)CC(O)(C(C)=O)CC3OC1CC(N(C)C)C(O)C(C)O1 (centres undefined)	?	-9	?	?	-101*	-27
Cc1cccc(NC(=S)NC2CC3CCCC(C2)N3Cc2ccccc2)c1C (centres undefined)	-31%	-8	i	/	-28	-100*
COc1cc2nc(CN(C)Cc3ccc(C(C)(C)C)cc3)[nH]c(=O)c2cc1OC	5%	1	i	/	9	20
Cc1cccc(NCc2ccc(O)c3ncccc23)c1C	-25%	-20	i	-27%	23	-27

Source: PubChem
